assay: yeast AGP1-GFP fluorescence change, single-dose – cell-based, flow cytometry, S. cerevisiae, cherry picks, confirmation (AID 2273);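 also: median GFP channel fluorescence over the whole cell population gate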; details: S. cerevisiae AGP1-GFP strain, 3 h, at 10 µM;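 active = GFP response above 150% of the DMSO level; inconclusive = fewer than 70 events counted for a yeast strain; inactive = the rest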

GFP response, % of DMSO, inactive:
Cc1ccc(-c2ccc(/C=N/NC(N)=S)o2)cc1 91.9%
CC(C)(C)c1ccc(C(=O)N/N=C/c2cccc(Cl)c2)cc1 97%
Cc1ccc(S(=O)(=O)Nc2cc(Cl)c(O)c3ncccc23)cc1 91.2%
CC1CCc2c(C(=O)NCc3cccnc3)csc2C1 (stereo unspecified) 95.9%
CCNc1nc(-c2ccc(Cl)cc2)cs1 97.8%
O=C(CSc1nc2ccsc2c(=O)n1CC1CCC(C(=O)O)CC1)c1ccc(F)cc1 (stereo unspecified) 94.6%
CC(=O)Oc1ccc(N2C(=O)C3C4C=CC(CO)(O4)C3C2=O)cc1 (stereo unspecified) 101%
Oc1c(C(Nc2cccc(C(F)(F)F)c2)c2ccncc2)ccc2cccnc12 (stereo unspecified) 94%
COc1cc(C2CC(c3cccnc3)=NN2c2ccc(F)cc2)cc(OC)c1OC (stereo unspecified) 102%
COc1ccc(C(=O)C2CCCN(C(=O)c3cccs3)C2)cc1F (stereo unspecified) 103%
COC(=O)c1ccc(Cn2cc(/C=C\[N+](=O)[O-])c3ccccc32)o1 98.2%
CC(C)(C)NC(=O)CN(C(=O)CCC(=O)Nc1nccs1)c1ccc(F)cc1 101%
COc1ccccc1CNC(=O)CS(=O)Cc1nc(-c2ccc(OC)c(OC)c2)oc1C (stereo unspecified) 97.6%
O=C(COC(=O)C1CCN(c2ccc(C(F)(F)F)cn2)CC1)Nc1cccc(F)c1 97.2%
COc1ccc(CCNc2nc(-c3sc(C)nc3C)cs2)cc1OC 93.7%
O=C(Nc1c2c(nn1-c1ccccc1)CS(=O)C2)c1ccco1 (stereo unspecified) 100%

Reference: PubChem BioAssay
